{"source": "PubChem BioAssay AID583", "about": "(Sanford-Burnham Center for Chemical Genomics, 2007)", "note": "“And” between values parts separate entries of the source, which are not always exact repeats. Equal values may be shown once. Out of some 140,000 compounds screened, about 80 (0.06%) were called active. Shown is part of a subset that was picked to be rich in actives. Values without a mark were called inactive. No stated cut-off is given here; in the data, active means displacement above about 50%; inactive means the rest.", "data": [{"biological_target": "Heat shock 70 kDa protein 1A (Homo sapiens) (UniProt P0DMV8)", "sequence (P0DMV8 whole entry, looked up)": "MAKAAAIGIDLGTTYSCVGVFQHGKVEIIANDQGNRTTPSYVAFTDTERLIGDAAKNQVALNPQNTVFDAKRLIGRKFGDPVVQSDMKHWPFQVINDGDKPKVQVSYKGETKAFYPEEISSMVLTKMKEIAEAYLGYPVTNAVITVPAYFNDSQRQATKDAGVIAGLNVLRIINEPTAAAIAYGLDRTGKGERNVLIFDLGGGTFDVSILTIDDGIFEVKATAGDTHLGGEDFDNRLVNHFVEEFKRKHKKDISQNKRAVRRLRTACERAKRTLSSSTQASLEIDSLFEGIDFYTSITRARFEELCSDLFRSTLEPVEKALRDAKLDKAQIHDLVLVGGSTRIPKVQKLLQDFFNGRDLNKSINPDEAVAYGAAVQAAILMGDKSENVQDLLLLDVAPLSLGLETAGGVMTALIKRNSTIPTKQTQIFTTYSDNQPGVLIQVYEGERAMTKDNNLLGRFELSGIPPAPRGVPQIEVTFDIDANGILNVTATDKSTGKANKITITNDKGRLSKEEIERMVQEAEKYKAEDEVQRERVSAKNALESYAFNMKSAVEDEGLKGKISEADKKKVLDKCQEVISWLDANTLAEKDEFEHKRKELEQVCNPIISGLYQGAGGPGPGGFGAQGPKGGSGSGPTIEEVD", "assay": "small molecules displacing fluorescent ligand from Hsp70 – biochemical, fluorescence polarization, primary screen (AID 583);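 further: plate controls were vehicle for no effect and reference ligand for full effect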", "details": "Hsp70 fluorescence polarization probe displacement, mP; at 20 µM; active compounds read high", "values": [{"smiles": "C=CCN1C(=O)NC(=O)C(=Cc2cccn2C)C1=O", "displacement": "0.2%"}, {"smiles": "CCN1C(=O)/C(=C/c2ccoc2)C(=O)NC1=S", "displacement": "73.6% (active)"}, {"smiles": "CCOc1ccc(N2C(=O)/C(=C/c3ccc(C)cc3)C(=O)NC2=S)cc1", "displacement": "-3.1%"}, {"smiles": "O=S(=O)(c1ccccc1)N1CC1c1ccccc1", "note": "(stereo not given)", "displacement": "0.1%"}, {"smiles": "O=C1NC(=S)N(c2ccc(F)cc2)C(=O)/C1=C/c1ccc(Br)o1", "displacement": "68.7% (active)"}, {"smiles": "C=CCN1C(=O)/C(=C\\c2cccs2)C(=O)NC1=S", "displacement": "2.1%"}, {"smiles": "COc1ccc(N2C(=O)/C(=C/c3ccc(I)o3)C(=O)NC2=S)cc1", "displacement": "92% (active)"}, {"smiles": "CN(C)c1ccc(C=C2C(=O)NC(=S)N(c3ccccc3F)C2=O)cc1", "displacement": "-0.7%"}, {"smiles": "CCOC(=O)N1CCN(C(C)C(=O)c2c[nH]c3ccccc23)CC1", "note": "(stereo not given)", "displacement": "-0.3%"}, {"smiles": "Cc1c(C(=O)N2CCC3(CC2)OCCO3)sc2ncnc(N(C)c3ccccc3)c12", "displacement": "0.4%"}, {"smiles": "CC(C)C12CN3CCN(CC(C3)C1O)C2", "note": "(stereo not given)", "displacement": "5.4% and 5.3%"}, {"smiles": "CN1C(=O)NC(=O)/C(=C/c2ccc(Br)o2)C1=O", "displacement": "2.1%"}, {"smiles": "O=C1NC(=O)N(c2ccccc2)C(=O)/C1=C/c1ccoc1", "displacement": "-9.7%"}, {"smiles": "CCOc1ccc(N2C(=O)/C(=C/c3ccco3)C(=O)NC2=S)cc1", "displacement": "92% (active)"}, {"smiles": "CCC1(Cc2ccccc2)C(=O)NC(=O)NC1=O", "displacement": "1.5%"}, {"smiles": "O=C1NC(=O)N(c2ccc(Cl)cc2)C(=O)/C1=C/c1ccc(Br)o1", "displacement": "-0.1%"}, {"smiles": "CCC(=O)N1N=C2C3CCN(CC3)C2C1c1ccc([N+](=O)[O-])cc1", "note": "(stereo not given)", "displacement": "-5.5%"}, {"smiles": "CCc1nc2ccccc2c(=O)n1-c1ccc2ccccc2c1", "displacement": "0.4%"}, {"smiles": "O=C1NC(=S)N(c2ccccc2F)C(=O)C1=Cc1ccco1", "displacement": "96.8% (active)"}, {"smiles": "COc1ccccc1N1CCN(Cc2ccccc2F)CC1", "displacement": "-0.6%"}, {"smiles": "COc1cc(/C=N/n2cnnc2)ccc1OC(=O)N(C)C", "displacement": "0.2%"}, {"smiles": "CCN1C(=O)/C(=C/c2cccn2C)C(=O)NC1=S", "displacement": "72.7% (active)"}, {"smiles": "C=CCN1C(=O)/C(=C\\c2cccn2-c2ccc([N+](=O)[O-])cc2)C(=O)NC1=S", "displacement": "20.3%"}, {"smiles": "CCOc1ccc(N2C(=O)/C(=C/c3ccc(C)o3)C(=O)NC2=S)cc1", "displacement": "-26.6%"}, {"smiles": "C=CCN1C(=O)/C(=C\\c2cccn2-c2cccc([N+](=O)[O-])c2)C(=O)NC1=S", "displacement": "60.8% (active)"}, {"smiles": "CCOC(=O)C1C(=O)NC2(C)CC1c1cc(OC)ccc1O2", "note": "(stereo not given)", "displacement": "7.2%"}, {"smiles": "CCOc1ccc2ccccc2c1/C=C1\\C(=O)NC(=S)N(c2ccccc2)C1=O", "displacement": "3.3%"}, {"smiles": "Cc1cccc(N2C(=O)NC(=O)C(=Cc3ccco3)C2=O)c1", "displacement": "9.1%"}, {"smiles": "CN1C(=O)NC(=O)/C(=C/c2ccc(I)o2)C1=O", "displacement": "9.4%"}, {"smiles": "CCOc1ccc(N2C(=O)NC(=O)/C(=C\\c3ccc(C)o3)C2=O)cc1", "displacement": "-5.2%"}, {"smiles": "Cn1cccc1/C=C1/C(=O)NC(=S)N(c2ccc(Cl)cc2)C1=O", "displacement": "36.4%"}, {"smiles": "O=C1CN=C(c2cccs2)c2c(sc3c2CCCC3)N1", "displacement": "0.2%"}, {"smiles": "O=C1NC(=S)N(c2cccc(Cl)c2)C(=O)/C1=C/c1ccc(Cl)cc1", "displacement": "-2.1%"}, {"smiles": "COC(=O)C[C@]1(C(=O)OC)CN(C#N)N(c2ccc(Cl)cc2)C12c1ccccc1-c1ccccc12", "displacement": "10.7%"}, {"smiles": "CCC(C)N=Cc1c(O)n(-c2ccccc2)c(=O)[nH]c1=O", "note": "(stereo not given)", "displacement": "-0.1%"}, {"smiles": "COc1ccc(N2C(=O)/C(=C/c3ccc(-c4cc(C(=O)O)ccc4Cl)o3)C(=O)NC2=S)cc1", "displacement": "5%"}, {"smiles": "Cc1cccnc1NC1=NCC(C)S1", "note": "(stereo not given)", "displacement": "3.9%"}, {"smiles": "CC(C)c1ccc(N2C(=O)NC(=O)/C(=C/c3ccco3)C2=O)cc1", "displacement": "-1.4%"}, {"smiles": "c1ccc(CN2CCN(C3CCCCC3)CC2)cc1", "displacement": "-0.7%"}, {"smiles": "CN1CCN(c2nccc3c2ncn3C)CC1", "displacement": "-5.2%"}, {"smiles": "CCOc1ccc(N2C(=O)/C(=C/c3cc(Cl)ccc3O)C(=O)NC2=S)cc1", "displacement": "0.9%"}, {"smiles": "CN1C(=O)C(=Cc2cccn2-c2cccc([N+](=O)[O-])c2)C(=O)N(C)C1=O", "displacement": "-8.6%"}, {"smiles": "O=C1NC(=S)N(c2ccccc2)C(=O)/C1=C/c1ccco1", "displacement": "83.4% (active)"}, {"smiles": "CCOc1ccc(N2C(=O)/C(=C/c3ccc(Br)o3)C(=O)NC2=S)cc1", "displacement": "84.5% (active)"}, {"smiles": "C#CCNc1ccncc1S(=O)(=O)NC(=O)NC(C)C", "displacement": "5.1%"}, {"smiles": "O=C1NC(=S)N(c2cccc(Br)c2)C(=O)/C1=C/c1cccs1", "displacement": "-3%"}, {"smiles": "O=C1NC(=S)N(c2cccc(Br)c2)C(=O)/C1=C/c1ccco1", "displacement": "95.8% (active)"}, {"smiles": "COc1ccc(CN2C(=O)NC(=O)/C(=C\\c3ccoc3)C2=O)cc1", "displacement": "-10%"}, {"smiles": "CC(C)(C)c1ccc(OCCOc2ccccc2C=C2C(=O)NC(=O)NC2=O)cc1", "displacement": "-4.4%"}, {"smiles": "Cc1ccc(C=C2C(=O)NC(=S)N(c3ccccc3F)C2=O)s1", "displacement": "-0.4%"}, {"smiles": "CCOc1ccc(NC(=S)NC2CN3CCC2CC3)cc1", "note": "(stereo not given)", "displacement": "-0.4%"}, {"smiles": "CN1C(=O)C(C2c3ccccc3C(=O)N2Cc2ccccc2)C(=O)N(C)C1=O", "note": "(stereo not given)", "displacement": "-7%"}, {"smiles": "c1cc(CN2CCN(C3C4CC5CC(C4)CC3C5)CC2)ccn1", "note": "(stereo not given)", "displacement": "5.7%"}, {"smiles": "O=C1NC(=O)N(c2cccc(Br)c2)C(=O)/C1=C/c1ccco1", "displacement": "98.6% (active)"}, {"smiles": "O=C1NC(=S)N(c2cccc(Br)c2)C(=O)/C1=C/C=C/c1ccccc1", "displacement": "-13.2%"}]}]}
